DT40 TDP1 no CPT: qHTS for Inhibitors of human tyrosyl-DNA phosphodiesterase 1 (TDP1): qHTS in cells in absence of CPT | DT40 Tdp1-/- hTDP1 cells, no CPT, ATP luminescence, 48 h | Potency, µM (top dose mostly 46.2 µM), without a hit: at the highest dose activity change, negative = growth inhibition, actives largely listed as inhibitors | actives 15% (n = 420,000) | AID 686978, 2013; note: % is set by controls: 0 for no effect and ±100 for the full control effect; nearly all actives have a fitted effect of over 55% in size
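Cells were dispensed at 400 per well, compounds added by pin tool, plates incubated ≥48 hr at 37 °C, then CellTiter-Glo added for 30 min at room temperature before luminescence reading. Line: DT40 Tdp1-/- complemented with hTDP1; camptothecin omitted.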
TDP1 cell CPT: DT40-hTDP1 cell growth loss with CPT | chicken DT40 Tdp1-/-;hTDP1 cells + 20 nM CPT, ATP luminescence, 48 h | actives 12% (n = 420,000) | AID 686979 | Potency, µM (top dose mostly 46.2 µM), inactives show top-dose activity change, negative = growth inhibition, actives largely listed as inhibitors; note: % is set by controls: 0 for no effect and ±100 for the full control effect; nearly all actives have a fitted effect of over 55% in size
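Cell growth measured by CellTiter-Glo luminescence after a minimum 48 h, 37 C compound exposure with 20 nM CPT in Tdp1-knockout DT40 cells stably expressing hTDP1, seeded 400/well; qHTS titration format.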
TGFb inhibitor: TGF-b pathway inhibition; HepG2 CAGA-GFP TGF-b/SMAD3 reporter, GFP fluorescence, 18 h; TGF-beta stimulated, 500 pg/mL final; Potency, µM (highest dose often 46.1 µM), inactives show at the top dose activity, negative = inhibition, most hits filed as inhibitors; actives 1.2% (n = 410,000); AID 588855; note: % is set by controls: 0 for no effect and ±100 for the full control effect; nearly all actives have a fitted effect of over 65% in size
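HEPG2 CAGA-GFP, 1000 cells/well; 2 h settle, 37 C; cpd via pin tool; TGF-b 500 pg/mL final; 18 h, 37 C; GFP imaging ex488/em500-530; %Activity normalised to -TGF-b and +DMSO controls; CRC fit, curve class.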
HepG2 tox: HepG2 cytotoxicity, counter-screen for TGF-b inhibitors; actives 0.76% (n = 410,000); Potency, µM (series often up to 46.1 µM), for the others: at the top dose activity change, negative = cytotoxicity, actives largely listed as cytotoxic; HepG2 CAGA-GFP viability, ATP luminescence, 18 h
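HepG2 CAGA-GFP cells (1000/well, DMEM with 1% FBS) received compound, then TGF-beta at 500 pg/mL final, and were incubated 18 hours at 37 degrees C. Viability was read by CellTiter-Glo luminescence. Media-only wells were set as complete cell-killing and DMSO as no toxicity.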
HT1080NT lethal: kills 2HG-producing HT-1080-NT fibrosarcoma cells | AID 686970 | HT-1080-NT fibrosarcoma viability, CellTiter-Glo ATP luminescence, 48 h | actives 1.6% (n = 360,000) | Potency, µM (series often up to 46.1 µM), for inactives: at the top dose activity, negative = less viability, most hits filed as cytotoxic;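 note: NT is the 2HG producing partner of a matched IDH1 knockdown line; 0% = DMSO-treated cells and -100% = media-only wells without cells; nearly all actives have a fitted effect of over 55% in size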
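Luminescent CellTiter-Glo readout after 48 hours of compound exposure at 37 degrees C defined viability of HT-1080-NT cells. Activity was normalized to DMSO wells and cell-free media wells; concentration-response curves were fitted and assigned curve classes.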
HT1080 IDH1KD tx: HT-1080 IDH1 knockdown cell toxicity (counter line); HT-1080 IDH1 knockdown viability, ATP luminescence, 48 h; Potency, µM (highest dose often 46.1 µM), for inactives: at the highest dose activity, negative = toxicity, usual class: cytotoxic; actives 2% (n = 360,000); AID 686971;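 note: 0% = DMSO wells and -100% = cell-free medium wells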
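Using the IDH1-knockdown HT-1080 line run in the same batch and compound series as the NT line, viability after 48 h at 37 °C was determined by CellTiter-Glo luminescence and expressed as % activity.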
An asterisk follows results filed as active. This is a sample that favours compounds with a hit; in the whole collection about 17% have one here. Calls come from the whole dose curve; as a rule, active = well fitted curve in the direction sought with a large enough effect; inconclusive = small, poorly fitted or top-dose-only effect, or another doubt; inactive = no such curve, though single readings can be large; an effect the other way counts as inactive or inconclusive. Potency is the fitted concentration of half-maximal effect.

For COc1ccc(CCNC(=O)C(C)n2nc(C)c3sc4ccccc4c3c2=O)c(OC)c1 (stereo not drawn) the results were DT40 TDP1 no CPT 16µM*, TDP1 cell CPT 21µM* and HepG2 tox 0%.
`Cc1cc(NC(=O)CSC2=Nc3ccccc3C3=NC(Cc4ccccc4)C(=O)N23)n[nH]1` (stereo not drawn) gave DT40 TDP1 no CPT -21%, TDP1 cell CPT -11%, TGFb inhibitor -15%, HepG2 tox 0%, HT1080NT lethal 1% and HT1080 IDH1KD tx 13%.
Screening CN1CCc2c(sc3c2C(=O)NC(c2cn(Cc4ccccc4)c4ccccc24)N3)C1 (stereo not drawn) returned DT40 TDP1 no CPT 23µM*, TDP1 cell CPT 21µM*, TGFb inhibitor 1.3µM*, HepG2 tox -54%, HT1080NT lethal -1% and HT1080 IDH1KD tx -17%.
`CCc1nnc(NS(=O)(=O)c2ccc(NCc3ccccc3O)cc2)s1` gave DT40 TDP1 no CPT -1%, TDP1 cell CPT 3%, TGFb inhibitor 11%, HepG2 tox 4%, HT1080NT lethal 7% and HT1080 IDH1KD tx 7%.
Screening O=C(CN1CCOCC1)NNC(=O)c1ccc([N+](=O)[O-])cc1 returned DT40 TDP1 no CPT -5%, TDP1 cell CPT 3%, TGFb inhibitor -1%, HepG2 tox -10%, HT1080NT lethal 4% and HT1080 IDH1KD tx 4%.
For O=c1[nH]c(SCc2ccccc2Cl)nc2c1CCC2 the results were DT40 TDP1 no CPT 29µM*, TDP1 cell CPT inconclusive, TGFb inhibitor 18%, HepG2 tox 6%, HT1080NT lethal -1% and HT1080 IDH1KD tx 2%.
`C=C1[C@@H]2CC[C@@H](C2)C1(C)C` gave DT40 TDP1 no CPT -9% and TDP1 cell CPT 14%.
CCOc1ccc2oc(C(=O)NCC(c3ccco3)N(C)C)c(C)c2c1 (stereo not drawn) was read as DT40 TDP1 no CPT 23µM*, TDP1 cell CPT 16µM*, TGFb inhibitor 0%, HepG2 tox -11%, HT1080NT lethal 0% and HT1080 IDH1KD tx 3%.
`COc1cc(C(=O)Nc2c(C(=O)Nc3ccccc3F)oc3ccccc23)cc(OC)c1OC` gave DT40 TDP1 no CPT 4.1µM*, TDP1 cell CPT 5.2µM*, TGFb inhibitor inconclusive and HepG2 tox -18%.
Screening Cc1ccc2cc3c(N)[nH]nc3nc2c1 returned DT40 TDP1 no CPT -1%, TDP1 cell CPT 10%, TGFb inhibitor -3%, HepG2 tox -8%, HT1080NT lethal -4% and HT1080 IDH1KD tx -6%.
For CN(CC(=O)Nc1ccccc1N1CCOCC1)S(=O)(=O)c1ccc(F)cc1 the results were DT40 TDP1 no CPT 18µM*, TDP1 cell CPT 18µM*, TGFb inhibitor -3%, HepG2 tox -13%, HT1080NT lethal 2% and HT1080 IDH1KD tx 3%.
`CCOc1ccc2nc(SC3CC(=O)N(c4ccccc4)C3=O)sc2c1` (stereo not drawn) gave DT40 TDP1 no CPT 3.7µM*, TDP1 cell CPT 2.9µM*, TGFb inhibitor inconclusive, HepG2 tox -27%, HT1080NT lethal inconclusive and HT1080 IDH1KD tx inconclusive.
`COC1=C(N)C(=O)c2nc(C)ccc2C1=O` gave DT40 TDP1 no CPT 7.3µM*, TDP1 cell CPT 5.2µM*, TGFb inhibitor -24%, HepG2 tox -5%, HT1080NT lethal 6% and HT1080 IDH1KD tx 9%.
`Fc1ccc(Cc2cn3cc(-c4ccc(F)cc4)nc3s2)cc1` gave DT40 TDP1 no CPT -39%, TDP1 cell CPT inconclusive, TGFb inhibitor -25% and HepG2 tox -24%.
O=C(Nc1ccc(Cl)cc1)c1cc(S(=O)(=O)Nc2ccccn2)ccc1Cl was read as DT40 TDP1 no CPT 16µM*, TDP1 cell CPT inconclusive, TGFb inhibitor inconclusive, HepG2 tox -15%, HT1080NT lethal -22% and HT1080 IDH1KD tx -28%.
For COc1ccc(CN2CCc3ccc(NC(=O)CCc4ccccc4OC)cc3C2)c(O)c1 the results were DT40 TDP1 no CPT 23µM*, TDP1 cell CPT 15µM*, TGFb inhibitor -24%, HepG2 tox -25%, HT1080NT lethal -18% and HT1080 IDH1KD tx inconclusive.
CN(C)S(=O)(=O)c1cccc(NC(=S)NC2CCCCC2)c1 was read as DT40 TDP1 no CPT -8%, TDP1 cell CPT -22%, TGFb inhibitor 14%, HepG2 tox -8%, HT1080NT lethal 3% and HT1080 IDH1KD tx -19%.
`O=C(c1cccs1)N1CCCC(c2ccccc2)C1` (stereo not drawn) gave DT40 TDP1 no CPT 18µM*, TDP1 cell CPT 0%, TGFb inhibitor 17%, HepG2 tox -20%, HT1080NT lethal 0% and HT1080 IDH1KD tx -7%.
For COc1cccc(CC(=O)Nc2ccc3nc(C)sc3c2)c1 the results were DT40 TDP1 no CPT 13µM*, TDP1 cell CPT inconclusive, TGFb inhibitor 0%, HepG2 tox 4%, HT1080NT lethal 19% and HT1080 IDH1KD tx 9%.
`COc1ccccc1CNC(=O)COC(=O)c1ncc(Cl)c(Cl)c1Cl` gave DT40 TDP1 no CPT inconclusive, TDP1 cell CPT 3%, TGFb inhibitor 14%, HepG2 tox 0%, HT1080NT lethal 4% and HT1080 IDH1KD tx 8%.
CCCNS(=O)(=O)c1ccc(OCC(=O)NCC2CCCO2)cc1 (stereo not drawn) was read as DT40 TDP1 no CPT -6%, TDP1 cell CPT 8%, TGFb inhibitor -3%, HepG2 tox 2%, HT1080NT lethal 4% and HT1080 IDH1KD tx 12%.
CN(CC(=O)Nc1ccccc1C(F)(F)F)C(=O)CN1C(=O)C2CCCCC2C1=O (stereo not drawn) was read as DT40 TDP1 no CPT -13%, TDP1 cell CPT inconclusive, TGFb inhibitor -4%, HepG2 tox -7%, HT1080NT lethal 18% and HT1080 IDH1KD tx 3%.
For CCOc1ccc(CNC(=O)c2cc3cc(S(=O)(=O)N4CCCCC4)ccc3n2C)cc1 the results were DT40 TDP1 no CPT 16µM*, TDP1 cell CPT 18µM*, TGFb inhibitor -18% and HepG2 tox -15%.
